# Where “and” joins values, the source holds several entries; their conditions need not be identical. Equal values may be shown once. A number with no mark means an inactive call. Inconclusive results are not listed. Entries that show only a call come without a potency. Calls of active or inactive are those of the source. Unless noted, calls follow the shape of the dose curve; as a rule, active = well fitted curve in the direction sought with a large enough effect; inconclusive = small, poorly fitted or top-dose-only effect, or another doubt; inactive = no such curve, though single readings can be large; an effect the other way counts as inactive or inconclusive.
# Columns and labels:
# [1] = biological target: Cytochrome P450 1A2 (Homo sapiens) (UniProt P05177); assay: p450-cyp1a2 (AID 410; calls by dose curve; also: potency is read from the fitted curve at half-maximal effect)
# Outline: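 20nM CYP1A2 with 100uM Luciferin-ME (at Km) in 100mM KPO4; compound preincubated 10 min, NADPH regeneration added, 60 min at room temperature. Luciferin quantified by luminescence after detection reagent; normalized to 57 uM furafylline.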
# [2] = biological target: Mitogen-activated protein kinase 10 (Mus musculus) (UniProt Q61831); assay: JNK3 AlphaScreen Assay (AID 530; active = well fitted curve in either direction with a large enough effect, not every such curve was filed as active;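 also: kinase came from lysate of stimulated human HepG2 cells; signal reports phosphorylation of biotinylated GST-cJun 1-79 at Ser73 with 10 µM ATP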)
# Outline: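 Pre-activated (IL-1β/TNFα) JNK3 in HepG2 lysates phosphorylates biotin-GST-cJun(1-79), 10 uM ATP; anti-phospho-cJun(Ser73) AlphaScreen read at room temperature, pH 7.6 Tris buffer. Compounds pre-incubated 15 min as titrations.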
# [3] = biological target: 3',5'-cyclic-AMP phosphodiesterase 4B (Homo sapiens) (UniProt Q07343); assay: qHTS Assay for Inhibitors of PDE-IV (AID 607; active = well fitted activation curve with a large enough effect in the main read-out, with a control signal flat, not every such curve was filed as active)
# Outline: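 HEK293 ACTOne cells with CNG channel (1000/well), endogenous PDE4; membrane potential dye, compounds up to 22.9 uM final. Fluorescence Ex 535/Em 590; RO 20-1724 (100 uM final) as reference.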
# [4] = biological target: Cytochrome P450 3A4 (Homo sapiens) (UniProt P08684); assay: qHTS Assay for Activators of Cytochrome P450 3A4 (AID 885); also: nearly all actives have a fitted effect of over 65% in size
# Outline: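 Human CYP3A4 (20 nM) with Luciferin-PPXE at 25 uM (its KM) in 200 mM KPO4; 10 min compound preincubation, then NADPH regeneration and 60 min reaction at RT. Luciferin read by luminescence; normalized to 57 uM ketoconazole full inhibition.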
# [5] = biological target: Cytochrome P450 2C19 (Homo sapiens) (UniProt P33261); assay: qHTS Assay for Inhibitors and Substrates of Cytochrome P450 2C19 (AID 899); also: nearly all actives have a fitted effect of over 60% in size; also: potency is read from the fitted curve at half-maximal effect
# Outline: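 5 nM human CYP2C19 with 10uM Luciferin-H EGE (at KM) in 50mM KPO4, compound preincubated 10 min at 37C, then NADPH regeneration for 60 min at 37C. Luciferin read by luminescence after detection reagent; normalized to 57uM ketoconazole as full inhibition.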
# [6] = Cell Viability - BJ (AID 421; calls by dose curve;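 also: potency is read from the fitted curve at half-maximal effect; cells exposed to compound for 40 hours at 37 °C before readout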); details: BJ fibroblast viability, qHTS
# Outline: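 Normal human BJ foreskin fibroblasts, 1500/well in complete medium, treated 40 hr at 37 °C. Cellular ATP by CellTiter-Glo luminescence; normalized to DMSO and 100 uM tamoxifen, AC50 from Hill fit.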
# [7] = Cell Viability - SK-N-SH (AID 435; calls by dose curve; also: potency is read from the fitted curve at half-maximal effect); details: SK-N-SH neuroblastoma cell viability qHTS
# Outline: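 qHTS cytotoxicity: CellTiter-Glo ATP luminescence after 40 h compound exposure of human neuroblastoma SK-N-SH cells at 37 °C. AC50 derived by Hill-equation fitting, with DMSO as basal and 100 uM tamoxifen as full inhibition.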
# [8] = Cell Viability - N2a (AID 540); details: N2a mouse neuroblastoma cell viability; activity change, negative = cytotoxicity: at 92.2 µM (top of the series); also: nearly all actives have a fitted effect of over 45% in size
# Outline: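 Mouse neuroblastoma N2a cells, 1500/well, exposed to compounds 40 h at 37 °C in complete medium. Viability measured as cellular ATP by CellTiter-Glo luminescence; AC50 from Hill fits of concentration-response.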
# [9] = Cell Viability - SH-SY5Y (AID 544); details: SH-SY5Y neuroblastoma cell viability; viability change, negative = cytotoxic: at 92.2 µM (top of the series); also: nearly all actives have a fitted effect of over 55% in size
# Outline: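 SH-SY5Y human neuroblastoma cells (1500/well) incubated 5 h, then compound-treated 40 h at 37 °C in complete medium. Viability read as intracellular ATP by CellTiter-Glo luminescence after 20 min; AC50 from Hill-equation fits of qHTS concentration-response.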
# [10] = Cell Viability - Renal Proximal Tubule (AID 545); details: renal proximal tubule cells viability, primary cells of rat origin; activity change, negative = cytotoxicity: at 91.7 µM (top of the series); also: nearly all actives have a fitted effect of over 40% in size
# Outline: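 Viability taken as intracellular ATP (CellTiter-Glo luminescence) after 40 hr, 37 °C compound treatment of primary proximal tubule cells from rat kidney, 1000 cells/well; Hill-equation fits of qHTS concentration-response data gave AC50.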
# [11] = Cellular Toxicity (caspase-3) HepG2 (AID 654);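 also: cells exposed to compound for 16 hours before reading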
# Outline: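 HepG2 cells (1500/well) were treated 16 h at 37 °C in complete medium, then caspase 3/7 activity was read by Caspase-Glo luminescence. Data were normalized to DMSO and 100 uM tamoxifen; AC50 came from Hill-equation fits of qHTS concentration-response.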
# [12] = Cellular Toxicity (caspase-3) HUV-EC-C (AID 656)
# Outline: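 Luminescent Caspase-Glo 3/7 readout after 16 h, 37 °C compound exposure of HUV-EC-C endothelial cells, 1000 per well, complete medium. AC50 derived by Hill fitting, with DMSO as baseline and 100 uM tamoxifen as full activation.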
# [13] = Cellular Toxicity (caspase-3) N2a (AID 665); details: Potency: caspase-3 activation;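 also: compound exposure lasted 16 h at 37 °C before readout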
# Outline: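 Mouse N2a neuroblastoma cells, 1500 per well, treated 16 h at 37 °C in complete medium; caspase-3/7 activity by Caspase-Glo luminescence after 1 h. Normalized to DMSO and 10 uM staurosporine; AC50 from Hill fits.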
# [14] = Cellular Toxicity (caspase-3) Renal Proximal Tubule (AID 667);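 also: cells exposed to compound for 16 hours at 37 °C before detection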
# Outline: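 Caspase 3/7 activation measured by luminescent aminoluciferin release in primary rat proximal tubule cells after 16 hr compound exposure at 37 °C. AC50 from Hill-fitted concentration-response, scaled between DMSO and 10 uM staurosporine.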
# [15] = biological target: Peroxisome proliferator-activated receptor alpha (Homo sapiens) (UniProt Q07869); assay: qHTS assay for small molecule agonists of the peroxisome proliferator-activated receptor alpha (PPARalpha) signaling pathway (AID 651778); details: PathHunter PPARalpha complementation, chemiluminescence, 6 h; max response: hits give high values
# Outline: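 Enzyme-fragment complementation assay in which ligand-bound PPARalpha translocates and forms an active enzyme that generates chemiluminescence. Cells were plated overnight, exposed to compound for 6 hr at 37 C, and then given detection reagent for 60 min at room temperature.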
# [16] = qHTS assay for cell viability of HEK293 cells (AID 743288); details: ATP luminescence (CellTiter-Glo), 18 h; max response: hits give low values; also: nearly all actives have a fitted effect of over 50% in size
# Outline: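 Total intracellular ATP, measured with a luciferase-coupled reagent, indicates the number of viable HEK293 cells. Exposure to test chemicals lasts 18 h at 37 C in 1,536-well format at 2,000 cells/well.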
# [17] = qHTS assay for cell viability of the p53RE-bla HCT-116 cell line (AID 743292); also: nearly all actives have a fitted effect of over 55% in size
# Outline: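 Compound-exposed HCT-116 (p53RE-bla) cells, 4,000 per well, were kept 16 h at 37 C following a 5 h preincubation. Cell number was estimated from total ATP by CellTiter-Glo luminescence read after 30 min at room temperature.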
# Sequence of Cytochrome P450 2C19 (Homo sapiens) (P33261 whole entry, looked up): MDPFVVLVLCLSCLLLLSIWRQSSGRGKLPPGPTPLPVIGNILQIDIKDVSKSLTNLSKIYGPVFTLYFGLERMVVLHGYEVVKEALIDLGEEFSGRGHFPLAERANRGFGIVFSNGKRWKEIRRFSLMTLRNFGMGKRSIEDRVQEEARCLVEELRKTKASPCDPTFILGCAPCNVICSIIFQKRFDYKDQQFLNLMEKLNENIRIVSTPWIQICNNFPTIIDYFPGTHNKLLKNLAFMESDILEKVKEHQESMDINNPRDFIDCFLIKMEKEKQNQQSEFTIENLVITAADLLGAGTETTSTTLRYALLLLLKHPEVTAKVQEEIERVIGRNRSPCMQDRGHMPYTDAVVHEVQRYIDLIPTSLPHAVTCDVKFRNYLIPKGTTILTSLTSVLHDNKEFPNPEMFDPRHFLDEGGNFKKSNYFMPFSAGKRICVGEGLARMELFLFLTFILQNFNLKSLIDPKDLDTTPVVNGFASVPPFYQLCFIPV
# Sequence of Cytochrome P450 3A4 (Homo sapiens) (P08684 whole entry, looked up): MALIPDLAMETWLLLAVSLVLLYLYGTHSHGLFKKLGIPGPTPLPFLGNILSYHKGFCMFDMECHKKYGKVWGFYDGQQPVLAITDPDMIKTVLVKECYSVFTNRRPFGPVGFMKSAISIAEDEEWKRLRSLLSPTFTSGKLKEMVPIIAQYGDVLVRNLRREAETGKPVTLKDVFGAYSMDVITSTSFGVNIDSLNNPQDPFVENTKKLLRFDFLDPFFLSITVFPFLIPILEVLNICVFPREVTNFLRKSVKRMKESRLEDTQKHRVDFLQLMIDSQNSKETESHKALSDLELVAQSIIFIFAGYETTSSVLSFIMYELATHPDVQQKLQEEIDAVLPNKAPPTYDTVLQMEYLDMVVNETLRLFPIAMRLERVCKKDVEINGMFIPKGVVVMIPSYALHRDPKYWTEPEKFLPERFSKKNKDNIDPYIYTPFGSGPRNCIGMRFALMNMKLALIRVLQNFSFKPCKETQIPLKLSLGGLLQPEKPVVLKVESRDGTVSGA
# Sequence of Cytochrome P450 1A2 (Homo sapiens) (P05177 whole entry, looked up): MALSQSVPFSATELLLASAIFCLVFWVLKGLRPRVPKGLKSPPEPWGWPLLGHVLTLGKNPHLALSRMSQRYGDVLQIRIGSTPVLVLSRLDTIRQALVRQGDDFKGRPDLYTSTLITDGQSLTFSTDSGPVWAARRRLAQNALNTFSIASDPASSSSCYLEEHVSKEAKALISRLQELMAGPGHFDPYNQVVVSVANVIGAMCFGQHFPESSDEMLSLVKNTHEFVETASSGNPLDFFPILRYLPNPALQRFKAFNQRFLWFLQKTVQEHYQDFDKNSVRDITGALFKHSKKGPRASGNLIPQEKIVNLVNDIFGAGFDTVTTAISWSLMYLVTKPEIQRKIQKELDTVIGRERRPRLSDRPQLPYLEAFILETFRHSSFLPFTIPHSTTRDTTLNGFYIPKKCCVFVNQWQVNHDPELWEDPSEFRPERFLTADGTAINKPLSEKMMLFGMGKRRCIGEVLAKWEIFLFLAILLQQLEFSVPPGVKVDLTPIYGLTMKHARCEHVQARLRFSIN
# Sequence of 3',5'-cyclic-AMP phosphodiesterase 4B (Homo sapiens) (Q07343 whole entry, looked up): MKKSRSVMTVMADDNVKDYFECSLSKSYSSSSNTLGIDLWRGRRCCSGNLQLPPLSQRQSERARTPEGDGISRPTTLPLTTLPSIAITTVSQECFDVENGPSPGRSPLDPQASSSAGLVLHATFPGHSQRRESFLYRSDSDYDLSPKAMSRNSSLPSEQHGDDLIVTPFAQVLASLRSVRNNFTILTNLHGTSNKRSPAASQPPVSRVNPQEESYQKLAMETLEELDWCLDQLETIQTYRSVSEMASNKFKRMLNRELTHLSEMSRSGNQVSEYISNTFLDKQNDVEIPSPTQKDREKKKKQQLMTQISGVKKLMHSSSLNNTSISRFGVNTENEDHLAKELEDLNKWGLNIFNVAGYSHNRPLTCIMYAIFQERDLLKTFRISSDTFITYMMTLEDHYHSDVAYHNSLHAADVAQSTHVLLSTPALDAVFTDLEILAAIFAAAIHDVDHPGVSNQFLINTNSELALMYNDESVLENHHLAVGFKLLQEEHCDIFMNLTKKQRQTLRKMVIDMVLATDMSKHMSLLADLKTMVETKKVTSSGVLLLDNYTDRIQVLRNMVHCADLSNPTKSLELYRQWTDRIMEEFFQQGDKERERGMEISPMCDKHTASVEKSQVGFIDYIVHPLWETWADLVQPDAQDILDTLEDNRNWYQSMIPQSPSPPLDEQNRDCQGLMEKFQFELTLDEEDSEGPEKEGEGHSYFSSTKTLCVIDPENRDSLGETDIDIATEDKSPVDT
# Sequence of Peroxisome proliferator-activated receptor alpha (Homo sapiens) (Q07869 whole entry, looked up, the tested form may be a part): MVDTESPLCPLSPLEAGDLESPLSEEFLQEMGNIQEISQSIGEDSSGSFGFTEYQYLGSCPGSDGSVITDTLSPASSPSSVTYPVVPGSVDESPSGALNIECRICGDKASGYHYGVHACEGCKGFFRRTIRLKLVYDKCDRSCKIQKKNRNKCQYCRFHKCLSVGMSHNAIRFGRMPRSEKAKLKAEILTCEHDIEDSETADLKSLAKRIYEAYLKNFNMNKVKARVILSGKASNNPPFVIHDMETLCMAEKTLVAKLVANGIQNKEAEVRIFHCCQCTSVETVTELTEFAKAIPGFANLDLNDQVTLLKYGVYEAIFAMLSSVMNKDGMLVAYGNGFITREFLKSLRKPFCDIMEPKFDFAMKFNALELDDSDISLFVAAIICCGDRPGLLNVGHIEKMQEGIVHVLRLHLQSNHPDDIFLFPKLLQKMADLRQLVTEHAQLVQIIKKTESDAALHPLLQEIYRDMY
compound,measurement,setting,value
COC(=O)C1(CC(C)C)C=C2C(=C(c3ccccc3)C(=O)C2C)CN1 (centres undefined),Potency,[1],15.8 µM (active)
same,Potency,[2],inactive
same,Potency,[3],inactive
same,Potency,[4],inactive
Cc1nn(C)c(Cl)c1S(=O)(=O)N[C@@H](c1ccccc1)[C@]1(C)C[C@H]1[C@@H](C)C(=O)Nc1ccc2ccccc2c1,Potency,[1],5.01 µM (active)
same,Potency,[2],inactive
same,Potency,[3],inactive
same,Potency,[4],inactive
C[C@@H](C(=O)Nc1ccc2ccccc2c1)[C@@H]1C[C@@]1(C)[C@@H](NC(=O)c1ccncc1Cl)c1ccccc1,Potency,[1],25.1 µM (active)
same,Potency,[2],inactive
same,Potency,[3],inactive
same,Potency,[4],inactive
CCCCCC1=C2CNC(CCC)(C(=O)OC)C=C2C(C)C1=O (centres undefined),Potency,[1],31.6 µM (active)
same,Potency,[2],inactive
same,Potency,[3],inactive
same,Potency,[4],inactive
COC(=O)[C@@H]1C[C@H]1[C@@H](NC(=O)c1cnccn1)c1ccccc1,Potency,[1],12.6 µM (active)
same,Potency,[2],inactive
same,Potency,[3],inactive
same,Potency,[4],inactive
COC(=O)C1(CC(C)C)C=C2C(=C(C(C)C)C(=O)C2C)CN1 (centres undefined),Potency,[1],15.8 µM (active)
same,Potency,[2],inactive
same,Potency,[3],inactive
same,Potency,[4],inactive
Cc1c2c(nc3ccccc13)-c1cccc(=O)n1C2,Potency,[1],0.1 µM (active)
same,Potency,[2],inactive
same,Potency,[3],inactive
same,Potency,[4],inactive
CCc1c2c(nc3ccc(OC)cc13)COC2,Potency,[1],0.794 µM (active)
same,Potency,[2],inactive
same,Potency,[3],inactive
same,Potency,[4],inactive
CCCC[C@@H]1C[C@H]1C(NC(=O)c1cccnc1)c1ccc(Cl)cc1 (some centres undefined),Potency,[1],7.94 µM (active)
same,Potency,[2],inactive
same,Potency,[3],inactive
same,Potency,[5],2 µM (active)
CC(C)c1cccc2nc3c(c([Si](C)(C)C)c12)Cn1c-3cccc1=O,Potency,[1],15.8 µM (active)
same,Potency,[2],inactive
same,Potency,[3],inactive
same,Potency,[4],inactive
CN1[C@H]2CC(OC(=O)[C@H](CO)c3ccccc3)C[C@H]1[C@H]1O[C@H]12 (some centres undefined),Potency,[6],> 92 µM
same,Potency,[7],> 92 µM
same,Potency,[8],inactive
same,Potency,[9],inactive
same,Potency,[10],inactive
same,Potency,[11],inactive
same,Potency,[12],inactive
same,Potency,[13],inactive
same,outcome,[14],inactive
same,max response,[15],-2.4% and 1.32%
same,max response,[16],-2.2% and 1.37%
same,Potency,[17],inactive
CCC/C=C(\CCC)C(NC(=O)Cc1ccccc1)c1ccc(C(=O)OC)cc1 (centres undefined),Potency,[1],15.8 µM (active)
same,Potency,[4],inactive
same,Potency,[5],2.51 µM (active)
CC(C)C[C@@H](CC(=O)N[C@@H](CCC(=O)O)CC(=O)O)NC(=O)[C@@H]1CNCC[C@H]1NC(=O)C[C@@H](NC(=O)C[C@H](Cc1c[nH]c2ccccc12)NC(=O)[C@@H]1CNCC[C@H]1N)C(C)C,Potency,[1],inactive
same,Potency,[3],inactive
same,Potency,[5],inactive
CC(C)c1cccc2c([Si](C)(C)C)c3c(nc12)-c1cccc(=O)n1C3,Potency,[1],15.8 µM (active)
same,Potency,[4],inactive
CCCC[C@@H]1C[C@H]1C(NC(=O)c1cccs1)c1ccc(Cl)cc1 (some centres undefined),Potency,[1],1 µM (active)
same,Potency,[3],inactive
same,Potency,[4],inactive
same,Potency,[5],0.0794 µM (active)
